# PubChem BioAssay
# Several values for one entry are separate records, joined by “and”; a condition that tells them apart may be missing. Equal entries are not always repeated. Activity calls are given as the source filed them.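 The calls were made as follows, unless noted: active = inhibition at or above 50% relative to wild type and mutant plate controls; inactive = inhibition below 50%.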
# Tests used:
# [1] = inhibitors of TNFa-induced NFkB p65 translocation, primary screen, imaging, HUVEC, MLSMR starter and 10KST1 sets (AID 438;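 active = inhibition above 20% together with a positive visual image hit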;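 also: compound added about 3h40 before a 20 min TNFalpha stimulation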;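 as to inhibition: signal is the nuclear over cytoplasmic p65 intensity ratio per well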); conditions: HUVEC TNFa-induced p65 nuclear translocation; cell count: measured here: nuclei count (cytotoxicity indicator), at 2.08 µM; inhibition: at 2 µM, stronger effect = higher value, 0% TNFa-plus-vehicle, 100% no-TNFa wells
# [2] = reduction of polyQ htt aggregates in cells – imaging, exon1htt(103Q)mCFP cells, high-content imaging, primary screen (AID 483;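 active = visual image review flags a hit and inhibition of aggregation exceeds 20%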;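 also: compound exposure lasted 3 days before fixation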;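 as to nuclei count: percent of the per-plate median nuclei count of sample wells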); conditions: exon1htt(103Q)mCFP cell line, aggregate imaging, at 2 µM; inhibition of aggregation: stronger effect = higher value; nuclei count: measured here: cell count, toxicity
# [3] = endothelial E-selectin expression blockers – imaging, HUVEC, immunofluorescence, MLSMR starter and 10KST1 sets, primary screen (AID 487;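 active = visually confirmed hit in the image check and inhibition above 20%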;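 as to inhibition: signal is fraction of cell area covered by stained E-selectin grains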;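 as to nuclei count: 100% = median nuclei count of all wells on the same plate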); conditions: HUVEC TNFalpha-induced E-selectin immunofluorescence imaging, at 2 µM; inhibition: stronger effect = higher value; nuclei count: measured here: cell number, toxicity
# [4] = Primary imaging screen for DUSP6 inhibitors that restore phospho-Erk in transfected HeLa cells, chemical complementation (AID 609;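 active = compounds giving at least 50% inhibition in the cell-based MKP-3 phosphatase rescue imaging test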;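 as to inhibition: phospho-Erk level distribution per well compared with pooled transfected vehicle control wells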); conditions: HeLa MKP-3 transfected, phospho-Erk imaging KS statistic, at 10 µM, cells stimulated with TPA for 15 min
# [5] = biological target: Dual specificity protein phosphatase 6 (Homo sapiens) (UniProt Q16828); experiment: as above; conditions: HeLa MKP-3 transfected, phospho-Erk imaging KS statistic; at 10 µM; stronger effect = higher value; cells stimulated with TPA for 15 min
# Sequence of Dual specificity protein phosphatase 6 (Homo sapiens) (Q16828 whole entry, looked up): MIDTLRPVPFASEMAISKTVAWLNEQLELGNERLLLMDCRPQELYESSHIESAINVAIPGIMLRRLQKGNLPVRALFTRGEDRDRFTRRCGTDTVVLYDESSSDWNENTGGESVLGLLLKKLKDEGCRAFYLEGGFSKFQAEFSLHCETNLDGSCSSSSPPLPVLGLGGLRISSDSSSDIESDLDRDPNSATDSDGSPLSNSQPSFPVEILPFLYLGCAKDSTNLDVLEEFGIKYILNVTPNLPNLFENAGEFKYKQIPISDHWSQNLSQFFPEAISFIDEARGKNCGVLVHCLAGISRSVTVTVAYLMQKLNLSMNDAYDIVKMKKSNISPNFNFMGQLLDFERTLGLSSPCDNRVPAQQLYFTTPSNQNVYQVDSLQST
# [6] = biological target: Voltage-gated potassium channel subunit beta-2 (Rattus norvegicus) (UniProt P62483); experiment: inhibitors of rat Kvbeta2 reductase activity – biochemical, NADPH fluorescence, primary screen (AID 622;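 active = fluorescence slope higher than the sample average by over 3 SD, cut at about -0.22 in these data, passing the limit was not always enough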;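 also: slope of raw intensity against log time taken from 70 to 1610 s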); conditions: recombinant KvBeta, 4-cyanobenzaldehyde reduction, at 10 µM, stronger effect = higher value
# Sequence of Voltage-gated potassium channel subunit beta-2 (Rattus norvegicus) (P62483 whole entry, looked up): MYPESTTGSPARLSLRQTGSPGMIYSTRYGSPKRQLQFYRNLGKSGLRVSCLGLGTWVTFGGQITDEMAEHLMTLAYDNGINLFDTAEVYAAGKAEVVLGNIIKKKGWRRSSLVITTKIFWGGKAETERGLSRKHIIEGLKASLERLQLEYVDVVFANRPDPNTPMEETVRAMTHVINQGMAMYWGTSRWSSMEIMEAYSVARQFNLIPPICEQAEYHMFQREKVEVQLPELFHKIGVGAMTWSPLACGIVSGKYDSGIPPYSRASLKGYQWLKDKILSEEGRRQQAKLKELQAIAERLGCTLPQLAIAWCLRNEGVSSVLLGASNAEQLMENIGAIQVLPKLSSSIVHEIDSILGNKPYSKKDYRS
# [7] = biological target: Voltage-gated potassium channel subunit beta-2 (Rattus norvegicus) (UniProt P62483); experiment: enhancers of rat Kvbeta2 NADPH turnover – biochemical, NADPH fluorescence, primary screen (AID 623;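 active = NADPH fluorescence slope more negative than the mean of all samples by about 3 SD, 99.7% confidence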;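 also: fluorescence intensity change per second fitted from 20 to 320 s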); conditions: Recombinant KvBeta, NADPH fluorescence decrease slope, 10 min; at 10 µM; stronger effect = lower value
# [8] = biological target: Alpha-2C adrenergic receptor (Homo sapiens) (UniProt P18825); experiment: compounds altering alpha2C-coupled GIRK flux – cell-based, HEK293 alpha2C/GIRK1/2, thallium flux, primary screen (AID 624;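 active = fluorescence slope after compound addition differing from the mean of all screened samples at 99.7% confidence, in either direction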;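 also: slope of fluorescence ratio to pre-addition baseline per second over 15 to 24 s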); conditions: thallium flux BTC fluorescence, at 10 µM, actives lie on both sides
# Sequence of Alpha-2C adrenergic receptor (Homo sapiens) (P18825 whole entry, looked up): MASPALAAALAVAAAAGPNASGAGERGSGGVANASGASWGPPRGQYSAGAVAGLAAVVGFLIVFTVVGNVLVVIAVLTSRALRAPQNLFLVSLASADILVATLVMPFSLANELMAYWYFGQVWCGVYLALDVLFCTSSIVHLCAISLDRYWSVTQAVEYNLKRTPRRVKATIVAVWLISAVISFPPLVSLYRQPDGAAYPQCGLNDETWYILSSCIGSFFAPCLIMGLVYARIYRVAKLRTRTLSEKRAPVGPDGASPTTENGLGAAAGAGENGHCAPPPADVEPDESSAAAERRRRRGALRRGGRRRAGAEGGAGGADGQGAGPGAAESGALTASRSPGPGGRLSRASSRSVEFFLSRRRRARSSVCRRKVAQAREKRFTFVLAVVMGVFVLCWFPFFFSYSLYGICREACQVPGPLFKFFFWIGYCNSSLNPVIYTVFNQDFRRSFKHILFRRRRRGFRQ
# [9] = inhibitors of larval lipid processing in zebrafish, primary screen, whole organism, PED6 fluorescence, gall bladder and intestine (AID 686;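 active = a full or partial loss of lipid-probe fluorescence in the fish gall bladder, intestine or both, judged by eye; inactive = no fluorescence loss, or compound toxic to the fish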;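 also: larvae 5 to 7 days old with five fish per well; signal comes from phospholipase A2 cleavage of quenched PED6 carried via bile; overnight exposure to compound and PED6 before scoring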); conditions: Zebrafish larvae PED6 lipid processing, fluorescence scoring; screened at 20 µM (by protocol)
# [10] = loss of swimming-algae plug formation – whole organism, Chlamydomonas reinhardtii, WT vs cilia-less mutant, absorbance, 96-well, primary screen (AID 463189); conditions: Chlamydomonas reinhardtii gravitaxis, OD600 absorbance, 2 days; at 10 µM; stronger effect = higher value;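 also: 0% = wild type cc124 cells in DMSO and 100% = ciliumless bld1 mutant cells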
# [11] = blockers of RIG-like receptor reporter activation – cell-based, Sendai virus stimulus, luciferase, 10K MLSCN set, TLR/RLR signaling modifier project, primary screen (AID 602276;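 active = inhibition at or above 50% at 10 µM; inactive = inhibition below 50%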;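 also: firefly luciferase from ISG56 promoter only with Renilla not read in this screen; 0% = Sendai virus plus DMSO and 100% = medium plus DMSO without virus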); conditions: HEK293 RL24 IRF3 luciferase reporter, at 10 µM, stronger effect = higher value
# [12] = TLR3 IRF3 reporter activation blockers – cell-based, poly I:C stimulus, luciferase, 10K MLSCN set, primary screen (AID 602277;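 active = inhibition of the reporter signal at or above 50%; inactive = inhibition below 50%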); conditions: HEK293-TLR3 RL24 IRF3 luciferase reporter, at 10 µM, stronger effect = higher value
# [13] = measured here: cell density z-score
# [14] = measured here: nuclear c-Myc green intensity z-score
# [15] = measured here: nuclear pErk red intensity z-score, stronger effect = higher value
Compound,cell count [1],inhibition [1],inhibition of aggregation [2],nuclei count [2],inhibition [3],nuclei count [3],"z-score [4, 13]","z-score [4, 14]","z-score [4, 15]",inhibition [5],fluorescence slope [6],NADPH fluorescence slope [7],slope [8],outcome [9],inhibition [10],inhibition [11],inhibition [12]
CCN(CC)S(=O)(=O)c1cccc2c(N(C)C)cccc12,503,-2.1% (inactive),14.8% (inactive),95.3%,-84.9% (inactive),128%,0.324,-0.162,1.65,0.671% (inactive),-0.177 (active),-1.3e-05 (inactive),0.00311 (inactive),inactive,25.1% (inactive),-4.35% (inactive),-4.09% (inactive)
CCOC(=O)/C(C#N)=C1\Nc2ccccc2N=C1N(CC(C)C)CC(C)C,586,-7.3% (inactive),-2.5% (inactive),105%,-92.9% (inactive),148%,-0.677,-0.872,-0.406,3.56% (inactive),-0.524 (inactive),-3.1e-05 (inactive),0.00419 (inactive),inactive,1.92% (inactive),-5.84% (inactive),-1.84% (inactive)
Brc1c(NC2=NCCN2)ccc2nccnc12,621,-4.8% (inactive),-11.3% (inactive),104%,-58.7% (inactive),120%,-0.535,0.61,1.33,34.5% (inactive),-0.534 (inactive),1.1e-06 (inactive),0.0151 (active),inactive,5.25% (inactive) and -5.37% (inactive),14% (inactive),28.8% (inactive)
c1ccc(CN(CC2=NCCN2)c2ccccc2)cc1,455 and 493,0% (inactive) and 19.7% (inactive),9.9% (inactive) and 6.3% (inactive),97.2% and 85%,-8.6% (inactive) and -65.1% (inactive),98.7% and 128%,0.164 and -0.173,0.692 and 0.37,-0.518 and 0.488,8% (inactive) and 13.3% (inactive),-0.512 (inactive) and -0.523 (inactive),-3e-05 (inactive) and -2.5e-05 (inactive),0.00381 (inactive) and 0.00497 (inactive),inactive,-11.5% (inactive) and 25.6% (inactive),-7.89% (inactive) and 7.92% (inactive),0.563% (inactive) and 36.8% (inactive)
CN(C)C(=O)Oc1cccc([N+](C)(C)C)c1,531 and 586,-9.9% (inactive) and -7.8% (inactive),17.2% (inactive) and -13.6% (inactive),74.9% and 106%,-9.8% (inactive) and -52% (inactive),104% and 142%,0.51 and -0.93,1.04 and 0.599,0.404 and -0.0753,17.3% (inactive) and -0.493% (inactive),-0.425 (inactive) and -0.463 (inactive),-3.3e-06 (inactive) and -0.000178 (inactive),0.00518 (inactive) and 0.00527 (inactive),inactive,-1.35% (inactive) and 24.7% (inactive) and 16% (inactive),14.9% (inactive) and 3.46% (inactive),31.8% (inactive) and 16.1% (inactive)
Cn1c2c(c(=O)n(C)c1=O)C(NC(=O)C(C)(C)C)(C(F)(F)F)C(=O)N2 (stereo not drawn),538,-3.9% (inactive),0.9% (inactive),103%,-105% (inactive),131%,-0.683,-0.488,-0.945,5.26% (inactive),-0.51 (inactive),-6.1e-05 (inactive),0.00635 (inactive),inactive,17.2% (inactive),14.7% (inactive),16.6% (inactive)
C[C@@H]1C[C@H]2[C@@H]3C[C@H](F)C4=CC(=O)C=C[C@]4(C)[C@@]3(F)[C@@H](O)C[C@]2(C)[C@@]1(O)C(=O)CO,647,-3.8% (inactive),-18.8% (inactive),42.3%,-111% (inactive),128%,-1.38,0.0959,0.878,9.37% (inactive),-0.535 (inactive),-3.8e-05 (inactive),0.00526 (inactive),inactive,-6.12% (inactive),-11.6% (inactive),33.6% (inactive)
CC(=O)NS(=O)(=O)c1ccc(N)cc1,651,7.7% (inactive),12.5% (inactive),97.6%,-106% (inactive),120%,-1.23,1.33,-0.291,14.6% (inactive),-0.508 (inactive),-4.5e-05 (inactive),0.00641 (inactive),inactive,46.5% (inactive),11.7% (inactive),26.8% (inactive)
CC(COc1ccccc1)NC(C)C(O)c1ccc(O)cc1 (stereo not drawn),534,-7.4% (inactive),-13.1% (inactive),100%,-135% (inactive),121%,-1.06,-0.532,0.827,-12.3% (inactive),-0.54 (inactive),4.6e-06 (inactive),0.00639 (inactive),inactive,-3.83% (inactive),-5.16% (inactive),-30% (inactive)
Nc1nnc(-c2cccc(Cl)c2Cl)c(N)n1,697,-8.4% (inactive),2.2% (inactive),112%,-39.9% (inactive),139%,-0.0756,-0.0257,1.16,1.48% (inactive),-0.527 (inactive),-7.1e-06 (inactive),0.00578 (inactive),inactive,-6.28% (inactive) and 7.36% (inactive),-2.35% (inactive),13.8% (inactive)
Nc1ccc(S(=O)(=O)c2ccc(N)cc2)cc1,511,-1.5% (inactive),0.3% (inactive),103%,-20.6% (inactive),106%,-0.829,0.112,0.308,16.8% (inactive),-0.465 (inactive),3.3e-05 (inactive),0.00573 (inactive),inactive,8.87% (inactive),-3.01% (inactive),11.3% (inactive)
CCC(=O)N[C@@H]1CC(C(C)(C)NC(=O)CC)CC=C1C (stereo partly drawn),537,-16.4% (inactive),-10.9% (inactive),110%,-21.9% (inactive),137%,-0.93,0.526,-0.616,-6.06% (inactive),-0.349 (inactive),-1e-06 (inactive),0.00698 (inactive),inactive,6.4% (inactive),18.2% (inactive),18.8% (inactive)
C[C@]12CCC(=O)C=C1CC[C@@H]1[C@@H]2C(=O)C[C@@]2(C)[C@H]1CC[C@]2(O)C(=O)CO,603,-6% (inactive),21.4% (inactive),102%,-119% (inactive),120%,-0.503,-1.16,1.19,-4.44% (inactive),-0.503 (inactive),-3.1e-05 (inactive),0.00463 (inactive),inactive,-0.81% (inactive) and 2.73% (inactive),10.2% (inactive),21.1% (inactive)
C[C@@H]1C[C@H]2[C@@H]3CCC4=CC(=O)C=C[C@]4(C)[C@@]3(F)[C@@H](O)C[C@]2(C)[C@@]1(O)C(=O)COP(=O)(O)O,525,-10.3% (inactive),-19.8% (inactive),49.4%,-15.3% (inactive),98.8%,0.835,0.378,-0.291,25.1% (inactive),-0.516 (inactive),-5.2e-05 (inactive),0.00437 (inactive),inactive,31.6% (inactive),-1.94% (inactive),31.9% (inactive)
CCCCCCCCCCCCCCCC(O)C(N)CO (stereo not drawn),586,0.2% (inactive),-17.4% (inactive),104%,-75.6% (inactive),122%,0.584,2.76,2.96,25.1% (inactive),-0.485 (inactive),-6.4e-05 (inactive),0.00528 (inactive),inactive; toxic,61% (active),18.8% (inactive),4.1% (inactive)
O=C(COc1ccccc1)Nc1ccc(-c2nnc(-c3ccco3)o2)cc1,458,-4.3% (inactive),7.5% (inactive),101%,-252% (inactive),102%,-2.58,1.43,-0.658,3.97% (inactive),-0.499 (inactive),-2.1e-05 (inactive),0.00796 (inactive),inactive,-15.4% (inactive),-55.4% (inactive),-103% (inactive)
COc1ccc(CCN2CCC(Nc3nc4ccccc4n3Cc3ccc(F)cc3)CC2)cc1,525,-1.3% (inactive),-3% (inactive),83.3%,-28.6% (inactive),107%,-0.393,1.49,0.359,7.39% (inactive),-0.513 (inactive),-0.000106 (inactive),0.00466 (inactive),inactive,133% (active),-3.81% (inactive),-23.6% (inactive)
Nc1nc(Cl)nc2c1ncn2[C@H]1C[C@H](O)[C@@H](CO)O1,522 and 557,-10.7% (inactive) and -11.5% (inactive),-36.7% (inactive),10%,-143% (inactive) and -17% (inactive),133% and 106%,1.67 and -3.27,-1.09 and -0.338,-0.372 and -0.606,7.39% (inactive) and -2.46% (inactive),-0.46 (inactive) and -0.431 (inactive),-2e-05 (inactive) and -2.2e-05 (inactive),0.00559 (inactive) and 0.00513 (inactive),inactive,18.6% (inactive) and -15.6% (inactive),12.3% (inactive) and 18.7% (inactive),41.2% (inactive) and 27.6% (inactive)
Nc1nc(Cl)nc2c1ncn2[C@@H]1O[C@H](CO)[C@@H](O)[C@H]1O,493,-14.6% (inactive),16.9% (inactive),88.7%,-20.3% (inactive),117%,0.919,0.297,-0.425,7.39% (inactive),-0.439 (inactive),2.4e-05 (inactive),0.00614 (inactive),inactive,13% (inactive),16.8% (inactive),39% (inactive)
